Assay results from PubChem BioAssay (NCI).
Compounds without any hit were thinned out: in the full panel of roughly 79,000, 15% have a hit. A number with no mark means an inactive call. The source made the active and inactive calls. Rule as the data show it: active = growth inhibition above about 70%; inactive = the rest.

Assay: NCI Yeast Anticancer Drug Screen. Data for the rad14 strain (AID 159);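 also: 0% = growth of vehicle-treated control cultures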
Conditions: S. cerevisiae rad14 strain growth inhibition, hits give high values
Method: Growth inhibition of yeast strains with defined genetic alterations is measured as a screen for potential anti-cancer activity. Selected strains with alterations in DNA damage repair or cell cycle control were exposed to compounds and growth inhibition was measured relative to vehicle treated controls. The strain used in this assay is rad14

| Structure (SMILES) | growth inhibition (at 1.2 µM) [%] | growth inhibition (at 3.7 µM) | growth inhibition (at 11.0 µM) | growth inhibition (at 33.0 µM) | growth inhibition (at 100.0 µM) |
| --- | --- | --- | --- | --- | --- |
| [N-]=N[N+]#I1OC(C(F)(F)F)(C(F)(F)F)c2ccccc21 | 27 | 90% (active) | 99% (active) | 100% (active) | 99% (active) |
| CC(=O)ON1C(=O)c2cccc3cccc(c23)C1=O | 51 | 95% (active) | 98% (active) | 99% (active) | 99% (active) |
| CCN(CC)CC[n+]1ccc2c(C)c3[nH]c4ccc(O)cc4c3c(C)c2c1 | -3 | -5% | 3% | 3% | 60% |
| Nc1nc(Cl)c(Cl)c(Cl)n1 | 3 | 8% | 30% | 99% (active) | 99% (active) |
| Cc1nn(-c2cc(Cl)ccc2[N+](=O)[O-])c(C)c1Cl | -1 | 0% | 4% | 2% | 3% |
| O=c1c2ccccc2ncn1COCc1ccccc1 | -13 | 0% | -15% | -6% | 5% |
| c1ccc2c(c1)sc1cc3ccncc3cc12 | 2 | 7% | 16% | 36% | 97% (active) |
| BrCc1cccc2ccc3cccc(CBr)c3c12 | -2 | -2% | -2% | -2% | 2% |
